# From PubChem BioAssay (NCATS)
# Several values for one entry are separate records, joined by “and”; a condition that tells them apart may be missing. Identical values can stand only once. Records with an inconclusive call do not appear. A number with no mark means an inactive call. Activity calls are given as the source filed them. Calls follow the shape of the dose curve; as a rule, active = well fitted curve in the direction sought with a large enough effect; inconclusive = small, poorly fitted or top-dose-only effect, or another doubt; inactive = no such curve, though single readings can be large; an effect the other way counts as inactive or inconclusive.
# Columns and labels:
# [1] = Viability qHTS for spleen associated tyrosine kinase inhibitor (SYKi) drug resistant MV4-11 cells (AID 1963824); also: nearly all actives have a fitted effect of over 35% in size
# Outline: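 SYK-inhibitor-resistant MV4-11 AML cells were seeded at 500 per well onto compound and cultured 72 hours (37 °C, 5% CO2). CellTiter-Glo was then added, and after 10 min at room temperature, luminescence gave viability.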
# [2] = Cellular viability qHTS for adrenocortical cancer (ACC) cell line SW-13 (AID 1963989); settings: SW-13 ACC cells viability, CellTiter-Glo, 48 h; activity (max response): hits give low values; also: nearly all actives have a fitted effect of over 65% in size;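 as to activity (max response): cells grown in serum-free medium with ITS supplement; % is scaled to controls: 0 for no effect and ±100 for the full control effect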
# Outline: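 48 h treatment, SW-13 in ITS/DMEM serum-free; doses up to 46 uM; readout CellTiter-Glo luminescence; curve fit four-parameter logistic.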
# [3] = Cellular viability qHTS for adrenocortical cancer (ACC) cell line NCI-H295R (AID 1963990); also: nearly all actives have a fitted effect of over 60% in size;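 as to activity change, negative = viability loss: 0% = DMSO only wells and -100% = full killing with cytotoxic reference compound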
# Outline: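 Compound titrations (up to 46 uM final) are applied to NCI-H295R cultures for 48 h at 37C. Viable cell number is estimated by CellTiter-Glo signal, normalised to DMSO and doxorubicin controls.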
# Potency is read from the fitted curve at half-maximal effect.
compound,measurement,setting,value
CC(=O)O/N=C1/C(c2c(O)[nH]c3cc(Br)ccc23)=Nc2ccccc21,Potency,[1],0.209 µM (active)
same,Potency,[2],25.1 µM (active)
same,Potency,[3],15.8 µM (active)
COc1ccc2nc(SCc3ncc(C)c(OC)c3C)[nH]c2c1,Potency,[1],inactive
same,activity (max response),[2],3.67%
same,Potency,[3],inactive
Cc1cccc(C)c1NC(=O)CN1CCCC1,Potency,[1],5.96 µM (active)
same,activity (max response),[2],3.45%
same,Potency,[3],inactive
COc1ccc(COc2ccc(Cc3cnc(N)nc3N)cc2OC)cc1,Potency,[1],7.31 µM (active)
same,activity (max response),[2],-16.4%
same,Potency,[3],inactive
C[n+]1c2cc(N)ccc2cc2ccc(N)cc21 (tested in a mixture with another compound),Potency,[1],1.88 µM (active)
same,Potency,[2],2.31 µM (active)
same,Potency,[3],1.3 µM (active)
Cc1ccc(-c2nn(C(C)(C)CNC(=O)c3ccncc3)c3ncnc(N)c23)cc1,Potency,[1],6.61 µM (active)
same,Potency,[2],8.91 µM (active)
same,Potency,[3],8.91 µM (active)
Cc1cccc(/C=N/Nc2cc(N3CCOCC3)nc(OCCc3ccccn3)n2)c1,Potency,[1],0.296 µM (active)
same,Potency,[3],28.2 µM (active)
COc1ccc(Cl)cc1C(=O)NCCc1ccc(S(=O)(=O)NC(=O)NC2CCCCC2)cc1,Potency,[1],inactive
same,activity (max response),[2],-4.38%
same,Potency,[3],inactive
CCCCOc1nc(N)c2c(n1)N(Cc1cccc(CN3CCCC3)c1)CC(=O)N2,Potency,[1],23.5 µM (active)
same,activity (max response),[2],-4.22%
same,Potency,[3],inactive
COc1cc(NC(C)CCCN)c2ncccc2c1 (stereo not drawn),Potency,[1],5.31 µM (active)
same,Potency,[2],4.61 µM (active)
same,Potency,[3],8.2 µM (active)
Cc1ccc(Sc2ccccc2N2CCNCC2)c(C)c1,Potency,[1],4.68 µM (active)
same,Potency,[2],25.1 µM (active)
same,Potency,[3],3.55 µM (active)
N#Cc1ccnc(N2C(=O)CC[C@H]2C(=O)N(c2cncc(F)c2)C(C(=O)NC2CC(F)(F)C2)c2ccccc2Cl)c1 (stereo partly drawn),Potency,[1],inactive
same,activity (max response),[2],6.42%
same,Potency,[3],inactive
CCOC(=O)O[C@]1(C(=O)OCCl)CC[C@H]2[C@@H]3CCC4=CC(=O)C=C[C@]4(C)[C@H]3[C@@H](O)C[C@@]21C,Potency,[1],inactive
same,activity (max response),[2],8.33% and -8.79%
same,Potency,[3],inactive
CC[C@H](Nc1ncnc2nc[nH]c12)c1nc2cccc(F)c2c(=O)n1-c1ccccc1,"viability, % of control",[1],61.7% [at 9.25 µM]
same,activity (max response),[2],-2.88%
same,Potency,[3],inactive
C/C(=C\c1csc(C)n1)[C@@H]1C[C@@H]2O[C@]2(C)CCC[C@H](C)[C@H](O)[C@@H](C)C(=O)C(C)(C)[C@@H](O)CC(=O)N1,Potency,[1],0.0132 µM (active)
same,Potency,[2],3.16 µM (active)
same,Potency,[3],8.91 µM (active)
CC(=O)[C@H]1CC[C@H]2[C@@H]3C[C@H](C)C4=CC(=O)CC[C@]4(C)[C@H]3[C@@H](O)C[C@]12C,Potency,[1],23.7 µM (active)
same,activity (max response),[2],8.53%
same,Potency,[3],inactive
Oc1ccc(Cl)cc1Sc1cc(Cl)ccc1O,Potency,[1],15 µM (active)
same,Potency,[2],3.26 µM (active)
same,Potency,[3],4.11 µM (active)
NC(=O)c1cc[n+](CC2=C(C(=O)[O-])N3C(=O)[C@@H](NC(=O)Cc4cccs4)[C@H]3SC2)cc1,Potency,[1],inactive
same,activity (max response),[2],11.8%
same,Potency,[3],inactive
CC(=O)Oc1cc(C(C)C)c(OCCN(C)C)cc1C,Potency,[1],inactive
same,activity (max response),[2],12.6%
same,Potency,[3],inactive
O=C(NOCCO)c1cc(CN2OCCCC2=O)c(F)c(F)c1Nc1ccc(I)cc1F,Potency,[1],0.0651 µM (active)
same,Potency,[2],7.08 µM (active)
same,Potency,[3],25.1 µM (active)
C/C(=C(\CCOP(=O)(O)O)SC(=O)c1ccccc1)N(C=O)Cc1cnc(C)nc1N,"viability, % of control",[1],78.4% [at 4.97 µM]
same,activity (max response),[2],11.3%
same,"activity change, negative = viability loss",[3],7.45% [at 3.81 µM]
CC(C)=CCC/C(C)=C/CC/C(C)=C/C(=O)OCC(=O)[C@@]1(O)CC[C@H]2[C@@H]3CCC4=CC(=O)C=C[C@]4(C)[C@H]3[C@@H](O)C[C@@]21C,Potency,[1],9.44 µM (active)
same,activity (max response),[2],9.99%
same,Potency,[3],inactive
COc1ccc(/C=C/C(=O)Nc2ccccc2C(=O)O)cc1OC,Potency,[1],inactive
same,activity (max response),[2],-0.0143%
same,Potency,[3],inactive
C[C@@H]1C[C@H]2[C@@H]3C[C@H](F)C4=CC(=O)C=C[C@]4(C)[C@@]3(F)[C@@H](O)C[C@]2(C)[C@@]1(O)C(=O)CO,Potency,[1],2.11 µM (active)
same,activity (max response),[2],-1.7%
same,Potency,[3],inactive
CCCCNc1ccc(C(=O)OCCN(C)C)cc1,Potency,[1],inactive
same,activity (max response),[2],4.21%
same,Potency,[3],inactive
COc1ccc(/C=N/NC(=O)c2ccncc2)cc1OC,Potency,[1],inactive
same,activity (max response),[2],-2.5%
same,Potency,[3],inactive
O=C(Nc1cc(Oc2cc(F)c(NC(=O)C3(C(=O)Nc4ccc(F)cc4)CC3)cc2F)ccn1)C1CC1,Potency,[1],25.9 nM (active) and 66.1 nM (active)
same,activity (max response),[2],-9.83%
same,Potency,[3],inactive
Cc1cc(C)nc(NS(=O)(=O)c2ccc(N)cc2)n1,Potency,[1],inactive
same,activity (max response),[2],6.1%
same,Potency,[3],inactive
COc1cc(N)c(Cl)cc1C(=O)NC1CCN(Cc2ccccc2)CC1,Potency,[1],inactive
same,activity (max response),[2],-15.7%
same,Potency,[3],inactive
CC[C@]12C=CCN3CC[C@@]4(c5cc([C@@]6(C(=O)OC)CC7C[C@@H](C(C)(F)F)CN(Cc8c6[nH]c6ccccc86)C7)c(OC)cc5N(C)[C@H]4[C@@](O)(C(=O)OC)[C@@H]1OC(C)=O)[C@@H]32 (stereo partly drawn),Potency,[1],0.105 µM (active)
same,Potency,[2],0.282 µM (active)
same,Potency,[3],0.708 µM (active)
CC(=O)[C@]1(O)Cc2c(O)c3c(c(O)c2[C@@H](O[C@H]2C[C@H](N)[C@H](O)[C@H](C)O2)C1)C(=O)c1ccccc1C3=O,Potency,[1],119 nM (active) and 83.3 nM (active)
same,Potency,[2],46.1 nM (active) and 2 µM (active)
same,Potency,[3],1.84 µM (active) and 2.24 µM (active)
CC1=C(/C=C/C(C)=C/C=C/C(C)=C/C(=O)Nc2ccc(O)cc2)C(C)(C)CCC1,Potency,[1],2.66 µM (active) and 7.42 µM (active)
same,Potency,[2],1.84 µM (active)
same,Potency,[3],4.61 µM (active)
CC1(C)OC[C@@H](COC(=O)CCc2ccc(OC[C@@H](O)CNCCNC(=O)N3CCOCC3)cc2)O1,Potency,[1],inactive
same,activity (max response),[2],-0.309%
same,Potency,[3],inactive
CC(C)(C)NCC(O)COc1ccccc1OCC1CCCO1 (stereo not drawn),Potency,[1],0.015 µM (active)
same,activity (max response),[2],-5.68%
same,Potency,[3],inactive
Nc1cccc2c(N)cccc12,Potency,[1],0.545 µM (active)
same,Potency,[3],39.8 µM (active)
